Screening results from PubChem BioAssay.
Rows were chosen to be rich in hits. Some 5.2% of all compounds tested hit in one or more screens of this group.
PostGolgi ctrl – growth of the yeast control strain, post-Golgi counter-screen. efflux-deficient yeast background strain, growth absorbance A615, 16 h. inhibition, % at 10 µM. 98,000 compounds, 5% hits
Candida biofilm – kills Candida albicans biofilms | C. albicans biofilm + clotrimazole, Alamar Blue | inhibition, % at 6 µM | 85,000 compounds, 0.14% hits | AID 834;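 active = inhibition above 20%; inactive = inhibition below 20%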;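 also: preformed 24 hr biofilms exposed to compound for 48 hr; 0% = biofilm without compound and 100% = blank killed by clotrimazole plus chlorhexidine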
EphB4 ephrin blk – antagonists of human EphB4-ephrin-B2 interaction. P54760. EphB4 LBD / TNYL-RAW-Alexa532 peptide, fluorescence polarization. inhibition, % at 7 µM. 97,000 compounds, 0.15% hits. AID 720;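 active = inhibition above the screen-wide mean inhibition plus 3 SD, cut at about 15% in these data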;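 also: 0% = DMSO wells and 100% = excess unlabeled TNYL-RAW peptide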
PostGolgi yeast – growth inhibition of a yeast mutant, post-Golgi transport screen. post-Golgi transport phenotypic cell assay. inhibition, % at 10 µM. 98,000 compounds, 0.9% hits. AID 739;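 also: yeast cells grown in 1536-well plates; yeast grown about 18 h at 30C before absorbance read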
An asterisk follows results filed as active; / = no result shown. Rule as the data show it, unless noted: active = inhibition above about 30%; inactive = the rest.

SMILES | PostGolgi ctrl | Candida biofilm | EphB4 ephrin blk | PostGolgi yeast
CCOC(=O)c1cnc(-n2nc(C)cc2C)nc1NCCO | 1 | 4 | 4 | 14
S=c1nc(-c2ccccc2)[nH]n1-c1ccccc1 | 12 | -3 | -2 | -3
Cc1cc(C)c(NC2=NS(=O)(=O)c3ccccc32)c(C)c1 | 10 | 1 | -4 | 5
COCCNC(=O)c1ccc2c(c1)NC(=O)CS2 | 0 | 13 | 1 | 0
Cc1ccc(O)c(-c2cc(-c3ccccc3F)[nH]n2)c1 | 67* | 0 | 0 | 17
COc1ccccc1CN1C(=O)CN(C2CCCCCC2)C(=O)C1c1ccc(F)cc1 (stereo not drawn) | 49* | 8 | 2 | -1
Cc1c(Nc2nc3ccccc3nc2N2CCN(c3ccccc3)CC2)c(=O)n(-c2ccccc2)n1C | 34* | 1 | -4 | 2
COc1cc(S(=O)(=O)NCCN2CCOCC2)c(OC)cc1Cl | 32* | -3 | 0 | -3
O=C(CSc1nnnn1Cc1ccccc1)Nc1ccc2c(c1)OCO2 | 6 | 10 | 18* | 16
CCn1c(O)c(C=NCc2cccs2)c(=O)n(CC)c1=S | 57* | 1 | 7 | 18
COc1ccc(S(=O)(=O)Nc2cc3c4c(oc3c3ccccc23)CCCC4=O)cc1 | 45* | / | 0 | 2
CN(C)c1ccnc(SCc2ccccc2Cl)c1C#N | 17 | 11 | -10 | 6
Oc1cnn(-c2ccccc2)c1 | 32* | / | -6 | -7
CC(C)CNC(=S)NNC(=O)c1ccco1 | / | 8 | -13 | /
CCOCCn1c(SCc2cccc(C)c2)nc2c1c(=O)[nH]c(=O)n2C | 41* | 6 | 0 | 6
CCOc1ccc(-c2n[nH]c(C)c2Oc2ccc(OC)cc2)c(O)c1 | 33* | 7 | -11 | 12
C=CCn1c(SCc2nc(N)nc(N(C)C)n2)nnc1-c1cccnc1 | 33* | 1 | 4 | -3
Cc1noc(NS(=O)(=O)c2ccc(NC(=O)CSc3nc4ccccc4s3)cc2)c1C | 33* | 5 | -12 | -3
COCCn1nnnc1C(c1ccc(OC)c(OC)c1)N1CCN(c2nc3ccccc3s2)CC1 (stereo not drawn) | / | 5 | -9 | /
O=C(CC(=O)NN=C1CCCC1)NCCc1ccccc1 | -6 | / | -3 | -4
CCOC(=O)c1oc2ccc3c(c2c1C)C(=O)CC1(CCN(C(=O)OCC)CC1)O3 | 35* | / | / | -7
Cc1ccc(C2CC(c3ccccc3Cl)n3nc(N)nc3N2)cc1 (stereo not drawn) | 40* | 2 | -1 | 1
O=C(Nc1ccc(Cl)cn1)C1CCCN1S(=O)(=O)c1ccc(Cl)cc1 (stereo not drawn) | 19 | -3 | 1 | 20
COc1cccc(CN(Cc2cccnc2)S(=O)(=O)c2ccc(-n3cnnn3)c(C)c2)c1OC | 5 | 4 | 3 | 11
CO/N=C(\c1nonc1N)N1CCN(c2ccc([N+](=O)[O-])cc2Cl)CC1 | 32* | / | 3 | 0
SMILES | PostGolgi ctrl | Candida biofilm | EphB4 ephrin blk | PostGolgi yeast
CCOC(=O)C1C(=O)C=C(c2ccc(Br)cc2)CC1c1ccco1 (stereo not drawn) | 20 | 6 | -4 | -7
COCCCNC(=O)C1C2C=CC3(CN(Cc4ccc(C)cc4)C(=O)C13)O2 (stereo not drawn) | 33* | 12 | -5 | -7
COc1cc(C(=O)Nc2ccc(S(=O)(=O)N3CCc4ccccc43)cc2)cc(OC)c1OC | 4 | 3 | 5 | 0
Fc1cccc(CO/N=C/c2c(-c3ccccc3)nc3ccc(Cl)cn23)c1 | 1 | / | 1 | 3
O=[N+]([O-])c1ccccc1CNC(Cc1ccccc1)c1ccccc1 (stereo not drawn) | 20 | -1 | -7 | -2
NC(=O)c1ccc(C(F)(F)F)n(Cc2ccccc2Cl)c1=O | 44* | / | -8 | 2
COc1ccc(C(=O)Nc2ccc(Cl)cc2C(=O)NCCO)cc1 | 0 | 4 | 2 | -7
COc1ccc(NCc2nnc(SCC#N)n2-c2ccccc2OC)cc1 | 6 | 8 | 0 | 25
O=C(NCc1ccco1)c1cc(C(=O)C2CC2)c[nH]1 | 0 | / | 0 | 12
CCOc1ccc(OCC)c(NC(=O)CN2CCN(c3cccc(C)c3)C(C)C2)c1 (stereo not drawn) | 30* | 6 | 4 | 2
CCOc1ccc(OCCN2C(=O)NC(Cc3c[nH]c4ccccc34)C2=O)cc1 (stereo not drawn) | 19 | 11 | 1 | -4
CC(C)Sc1nc(N)nc(-c2cccs2)c1C#N | 80* | / | -3 | 13
O/N=C/c1cn(-c2ccccc2)nc1-c1ccc2c(c1)OCCO2 | 31* | 4 | 4 | 8
CCOc1ccccc1NC(=O)C1CCCN(S(=O)(=O)c2ccc(OC)c(C)c2)C1 (stereo not drawn) | 31* | 6 | -5 | 0
